The text below walks through data of PubChem BioAssay (NCATS).

Results filed as inconclusive are left out. Activity calls are given as the source filed them. Unless noted, calls follow the shape of the dose curve; as a rule, active = well fitted curve in the direction sought with a large enough effect; inconclusive = small, poorly fitted or top-dose-only effect, or another doubt; inactive = no such curve, though single readings can be large; an effect the other way counts as inactive or inconclusive.

For assay [1], the target named is Glutathione peroxidase 1 (Homo sapiens) (UniProt P07203). As to the kind of experiment: Primary qHTS Assay for Inhibitors of Recombinant Selenoprotein Glutathione Peroxidase 1 (GPX1) (AID 1845191). Also: nearly all actives have a fitted effect of over 65% in size. As to activity, negative = inhibition: % is scaled to controls: 0 for no effect and ±100 for the full control effect. The gist of the method: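 GR-coupled assay: compounds preincubated 30 min at room temperature with GPX1, then reaction started with CHP; final 10 nM GPX1, 1 mM GSH, 0.5 mM CHP, 0.5 mM NADPH, 100 nM GR, 0.01% BSA, pH 7.5 Tris buffer. NADPH fluorescence (340/450 nm) read at 0 and 15 min.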
In general terms: In qHTS, concentration-response curves come from the screen itself.

Assay [2] addresses Phospholipid hydroperoxide glutathione peroxidase GPX4 (Homo sapiens) (UniProt P36969). As to the kind of experiment: Primary qHTS Assay for Inhibitors of Recombinant Selenoprotein Glutathione Peroxidase 4 (GPX4) (AID 1845192). Also: nearly all actives have a fitted effect of over 65% in size. As to activity change, negative = inhibition: series mostly up to about 50 µM; % is scaled to controls: 0 for no effect and ±100 for the full control effect. The gist of the method: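 GR-coupled assay: recombinant GPX4 preincubated 30 min with compound at room temperature; final 200 nM GPX4, 1 mM GSH, 0.5 mM cumene hydroperoxide, 0.5 mM NADPH, 100 nM GR, 0.01% BSA, pH 7.5 Tris. NADPH fluorescence (340/450 nm) read at 0 and 15 min.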

The target of assay [3] is Luciferin 4-monooxygenase (Photinus pyralis) (UniProt P08659). Nature of the assay: Primary firefly luciferase (FLuc) qHTS assay for identification of artifact compounds. (AID 1845220). Also: nearly all actives have a fitted effect of over 60% in size. Also: potency is read from the fitted curve at half-maximal effect.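 As to activity change, negative = inhibition: series mostly up to about 54 µM; plate controls were DMSO vehicle for no effect and no enzyme for full effect.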 The gist of the method:
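Enzymatic FLuc inhibition assay: compounds pre-exposed to luciferin/ATP (10 uM each) for 15 min, then purified P. pyralis enzyme at 10 nM added. Read-out: luminescence at 5 min.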

The nature of assay [4]: Primary fluorescence-based thiol-reactive (MSTI) qHTS assay for identification of artifact compounds. (AID 1845221). Also: nearly all actives have a fitted effect of over 65% in size. Also: potency is read from the fitted curve at half-maximal effect. The procedure, abridged: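 A multi-concentration qHTS design tested compounds against 4 uM MSTI, pH 7.4 phosphate-buffered saline. Plates were protected from light for 1 h at room temperature before imaging fluorescence.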
In assay [5] the test system is Nanoluciferase (engineered Oplophorus gracilirostris luciferase). Nature of the assay: Primary Nanoluciferase (NLuc) qHTS assay for identification of artifact compounds. (AID 1845222).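 Also: NLuc secreted into diluted conditioned medium of S16 cells; series mostly up to about 54 µM; 0% = DMSO and -100% = no enzyme.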 The procedure, abridged:
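S16 cell supernatant NLuc, 1:55; cpds qHTS; 15 min RT dark; Nano-Glo substrate 1:100, 5 min; luminescence; Hill fit of % inhibition.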

Assay [6] is described as follows: Primary redox qHTS assay for identification of artifact compounds. (AID 1845223).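 Also: 0% = DMSO and 100% = reference compound.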 The gist of the method: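 Amplex Red (25 uM) and HRP (250 mU/mL) in HBSS, with compounds for 15 min, then 250 uM DTT for 30 min, room temperature, dark. Fluorescence 525/598 nm read; normalized to DMSO and 10 uM DA3003; Hill fit.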
Assay [7] is described as follows: qHTS drug screen for cell cycle checkpoint inhibitors in PARPi-resistant BRCA-mutant ovarian cancer cell lines. (AID 1963452; calls by dose curve). The note with it: PEO1/OlaR viability, CellTiter-Glo luminescence, 96 h, stronger effect = lower value. The procedure, abridged:
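PEO1, PEO4 and PEO1/OlaR ovarian cancer cells, 600 per well, exposed 96 h at 37C to a dilution series. Viability read by CellTiter-Glo luminescence, normalized to DMSO and empty wells; activity summarized as Z-AUC.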

The mark [8] stands for this setting: measured here: PEO1 parental Z-AUC.

Sequence of Phospholipid hydroperoxide glutathione peroxidase GPX4 (Homo sapiens) (P36969 whole entry, looked up): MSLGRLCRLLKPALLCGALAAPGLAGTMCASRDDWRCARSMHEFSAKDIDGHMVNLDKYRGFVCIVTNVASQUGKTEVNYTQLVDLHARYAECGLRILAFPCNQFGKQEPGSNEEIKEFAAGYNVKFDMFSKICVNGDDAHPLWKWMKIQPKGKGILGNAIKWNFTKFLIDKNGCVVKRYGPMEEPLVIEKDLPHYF
Sequence of Glutathione peroxidase 1 (Homo sapiens) (P07203 whole entry, looked up): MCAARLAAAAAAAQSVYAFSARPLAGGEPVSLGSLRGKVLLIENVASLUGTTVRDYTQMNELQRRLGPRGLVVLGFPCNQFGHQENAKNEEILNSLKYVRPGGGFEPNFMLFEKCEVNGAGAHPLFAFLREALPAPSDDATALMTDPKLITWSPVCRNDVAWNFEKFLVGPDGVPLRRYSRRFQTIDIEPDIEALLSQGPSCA

On to `COc1ccccc1N1CCN(CCN2C(=O)CC3(CCCC3)CC2=O)CC1`, for which the Potency result in assay [1], in assay [2], in assay [3], in assay [4] and in assay [5] was “inactive” throughout. In addition, the call in assay [6] was inactive.

For the molecule `CCN1CCN(c2cc(-c3ccc(F)cc3)c3c(n2)CCCCCC3)CC1`, the Potency entry in assay [1], in assay [2], in assay [3], in assay [4] and in assay [5] was “inactive” in each case. Besides, in assay [6], the outcome was inactive.

As for `O=C(CCC1CCN(Cc2ccccc2)CC1)c1ccc2c(c1)NCCCC2`, the Potency result in assay [1], in assay [2], in assay [3], in assay [4] and in assay [5] was “inactive” in each case. In addition, the molecule was called inactive in assay [6].

As to `CC(=O)OCC(=O)Nc1cc(C#N)cc(NC(=O)COC(C)=O)c1Cl`, the Potency result in assay [1], in assay [2], in assay [3], in assay [4] and in assay [5] was “inactive” in each case. Further, the molecule was called inactive in assay [6].

As to `CN(C)C(=O)CNC(=O)Cc1ccccc1`, the Potency result in assay [1], in assay [2], in assay [3], in assay [4] and in assay [5] was “inactive” in each case. In assay [6], the call was inactive.

As for `CN1CCC(N(Cc2cccs2)c2ccccc2)CC1`, the Potency result in assay [1], in assay [2], in assay [3], in assay [4] and in assay [5] was “inactive” throughout. Moreover, the result in assay [6] was inactive.

Regarding `CCOC(=O)c1ccc(OCCN2C[C@H](O)[C@@H](O)[C@H](O)[C@H]2CO)cc1`, the Potency result in assay [1], in assay [2], in assay [3], in assay [4] and in assay [5] was “inactive” each time. In addition, in assay [6], the molecule was classed as inactive.

With `Cc1nn(-c2ccccc2)c(C)c1/C=N/N1CCN(Cc2ccccc2)CC1`, the Potency entry in assay [1], in assay [2], in assay [3], in assay [4] and in assay [5] was “inactive” throughout. Also, the call in assay [6] was inactive.

Take `CCNC(=O)NCCCOc1cccc(CN2CCCCC2)c1`: the Potency entry in assay [1], in assay [2], in assay [3], in assay [4] and in assay [5] was “inactive” in each case. In addition, the molecule was classed as inactive in assay [6].

`COC(=O)C1=C(C)NC(COC(N)=O)=C(C(=O)OC(C)C)C1c1cccc(Cl)c1Cl` (stereo unspecified): the Potency entry in assay [1], in assay [2], in assay [3] and in assay [4] was “inactive” throughout. In addition, in assay [6], the result was inactive.

Consider `CC(=O)O[C@@H]1C(=O)O[C@@H]2[C@H]1OC(=O)[C@@H]2OC(C)=O`, for which the Potency entry in assay [1], in assay [2], in assay [3], in assay [4] and in assay [5] was “inactive” throughout. Moreover, the outcome in assay [6] was inactive.

As for `CCN(CC)CCOc1ccc(/C(=C(\Cl)c2ccccc2)c2ccccc2)cc1`, the Potency entry in assay [1], in assay [2], in assay [3], in assay [4] and in assay [5] was “inactive” each time. In addition, the outcome in assay [6] was inactive. Further, the Z-AUC was -0.751 (inactive) in assay [7], -0.39 in assay [7] (setting [8]) and -0.613 in assay [7] (measured here: PEO4 Z-AUC).

On to `C[C@H](CN1CCCC1)C(=O)c1ccc(C(F)(F)F)cc1`, for which the Potency entry in assay [1], in assay [2], in assay [3], in assay [4] and in assay [5] was “inactive” throughout. For the same molecule, the result in assay [6] was inactive.

As for `CC(C(=O)O)c1ccc(/C=C2\CCCCC2=O)cc1` (stereo unspecified), the Potency entry in assay [1], in assay [2], in assay [4] and in assay [5] was “inactive” each time. In addition, the Potency in assay [3] is 23.9 µM (active). Moreover, in assay [6], the molecule was called inactive.

Take `CC[N+]1(CC)CCC(=C(c2ccccc2)c2ccccc2)C1C` (stereo unspecified): the Potency entry in assay [1], in assay [2], in assay [3], in assay [4] and in assay [5] was “inactive” each time. For the same molecule, the molecule was classed as inactive in assay [6].

For the molecule `CCOC(=O)c1ccc(NC(=O)CN2CCCCC2)cc1`, the Potency entry in assay [1], in assay [2], in assay [3], in assay [4] and in assay [5] was “inactive” throughout. Further, in assay [6], the molecule was classed as inactive.

Consider `COC(=O)C1=CO[C@@H](O)[C@@H]2C(CO)=CC[C@H]12`, for which the Potency entry in assay [1], in assay [2], in assay [3] and in assay [5] was “inactive” throughout. For the same molecule, in assay [4], the Potency was 13.4 µM (active). Further, the outcome in assay [6] was inactive.

Regarding `Cc1cccc(N(C)C(=S)Oc2ccc3c(c2)CCC3)c1`, the Potency result in assay [1], in assay [2], in assay [3], in assay [4] and in assay [5] was “inactive” in each case. Further, in assay [6], the molecule was called inactive.

Turning to `OC1(c2ccc(Cl)c(C(F)(F)F)c2)CCN(CCCC(c2ccc(F)cc2)c2ccc(F)cc2)CC1`, the Potency result in assay [1], in assay [2], in assay [3], in assay [4] and in assay [5] was “inactive” throughout. Moreover, the call in assay [6] was inactive.

Regarding `Brc1ccc([C@H]2CN3CCSC3=N2)cc1`, the Potency result in assay [1], in assay [2], in assay [3], in assay [4] and in assay [5] was “inactive” throughout. Also, the outcome in assay [6] was inactive.

For the molecule `CN1CC(=O)N2[C@H](c3ccc4c(c3)OCO4)c3[nH]c4ccccc4c3C[C@@H]2C1=O`, the Potency entry in assay [1] and in assay [2] was “inactive” in each case. Moreover, the Z-AUC was 0.983 (inactive) in assay [7], 0.823 in assay [7] (setting [8]) and 0.783 in assay [7] (measured here: PEO4 Z-AUC).

Consider `CC(C)(C)c1nnc(NS(=O)(=O)c2ccccc2)s1`, for which the Potency entry in assay [1], in assay [2], in assay [3] and in assay [4] was “inactive” each time. In addition, the outcome in assay [6] was inactive.

Turning to `N[C@@H](Cn1ccc(=O)c(O)c1)C(=O)O`, the Potency entry in assay [1] and in assay [2] was “inactive” throughout. Moreover, in assay [3], the activity change, negative = inhibition was -9.21% [at 6.45 µM] (inactive). Also, the activity, negative = inhibition in assay [5] was -6.53% [at 6.45 µM] (inactive). Further, the redox activity (% of DA3003) in assay [6] is -4.94% [at 6.41 µM] (inactive).

With `O=C1NC(c2cccc([N+](=O)[O-])c2)=CCN1c1ccccc1O`, the Potency entry in assay [1], in assay [2], in assay [3] and in assay [5] was “inactive” throughout.

In the case of `CN1CCCN=C1/C=C/c1cccs1`, the Potency result in assay [1] and in assay [2] was “inactive” each time. In addition, the figures for the Z-AUC in assay [7], in assay [7] (setting [8]) and in assay [7] (measured here: PEO4 Z-AUC) were 0.33 (inactive), 0.491 and 0.415, respectively.
